# Assay results reported in PubChem BioAssay (EPA / NIEHS).
# Records with an inconclusive call do not appear. Some compounds were tested as several samples or in several runs, with calls that do not always agree. Activity calls are given as the source filed them. Rule for the calls, unless noted: active = hit-call score of the fitted dose curve at least 0.9, where 1 is the maximum; inactive = score below 0.9.
# Experiments:
# [1] = IUF_NPC2c_oligodendrocyte_migration_120hr: Leibniz Research Institute for Environmental Medicine (IUF) 120-hour Neural Progenitor Cell Migration Assay for Oligodendrocyte Migration (NPC2c) (AID 2284297);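 note: O4-positive oligodendrocyte migration distance divided by radial glia migration distance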
# How it was run: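 Exposure runs 5 days from differentiation onset at 37C, seven concentrations plus solvent control, DMSO at most 0.1%, applied to primary hNPC spheres on laminin. After fixation, O4 immunostaining gives oligodendrocyte distance from the sphere core, relative to radial glia migration.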
# [2] = IUF_NPC2a_radial_glia_migration_120hr: Leibniz Research Institute for Environmental Medicine (IUF) 120-hour Neural Progenitor Cell Migration Assay for Radial Glia Migration (NPC2a) (AID 2284298)
# How it was run: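 Migration distance in um, sphere core edge to migration-area edge, derived by nuclei-density algorithm from Hoechst images after 120 h compound exposure. Primary hNPC spheres differentiated on poly-D-lysine/laminin in N2 medium, 37C; medium half-replaced day 3.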
# [3] = IUF_NPC2a_radial_glia_migration_72hr: Leibniz Research Institute for Environmental Medicine (IUF) 72-hour Neural Progenitor Cell Migration Assay for Radial Glia Migration (NPC2a) (AID 2284299)
# How it was run: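 Human fetal cortex (GW 16-19) neural progenitor spheres, 0.3 mm, plated on poly-D-lysine/laminin in N2 differentiation medium with compound from day 0. Radial glia migration distance (um, sphere core edge to migration edge) measured manually in four directions on 72 h brightfield images; well mean used.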
# [4] = IUF_NPC2b_neuronal_migration_120hr: Leibniz Research Institute for Environmental Medicine (IUF) 120-hour Neural Progenitor Cell Migration Assay for Neuron Migration (NPC2b) (AID 2284300)
# How it was run: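 TUBB3-positive neurons are imaged after 120 h of differentiation, and their mean distance from the sphere edge is normalised to radial glia migration. Single 0.3 mm fetal hNPC spheres on poly-D-lysine/laminin received 7 compound concentrations, ≤0.1% DMSO, refreshed at day 3.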
# [5] = IUF_NPC3_neuronal_differentiation_120hr: Leibniz Research Institute for Environmental Medicine (IUF) 120-hour Neuronal Differentiation Assay (NPC3) (AID 2284301)
# How it was run: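 Human fetal (GW 16-19) neural progenitor spheres (0.3 mm) plated on poly-D-lysine/laminin in N2 differentiation medium, exposed 120 h at 37C with half-medium renewal day 3; 7 concentrations. TUBB3+ cells as % of Hoechst nuclei, CNN-identified; DMSO baseline.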
# [6] = IUF_NPC4_neurite_length_120hr: Leibniz Research Institute for Environmental Medicine (IUF) 120-hour Neuronal Morphology Assay for Neurite Length (NPC4) (AID 2284302)
# How it was run: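 Human fetal neural progenitor spheres (0.3 mm) plated on poly-D-lysine/laminin in N2 differentiation medium, exposed from day 0 for 120 h with half-medium refresh at day 3, 37C. Mean neurite length (um) of TUBB3-positive neurons from skeletonized immunostaining images; DMSO ≤0.1%.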
# [7] = IUF_NPC5_oligodendrocyte_differentiation_120hr: Leibniz Research Institute for Environmental Medicine (IUF) 120-hour Oligodendrocyte Differentiation Assay (NPC5) (AID 2284304; active = hit-call score of the fitted dose curve at least 0.9, where 1 is the maximum;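 note: primary human fetal neural progenitor spheres plated to migrate and differentiate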)
# How it was run: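 Oligodendrocyte differentiation scored as O4-positive cells, found by CNN image analysis, as percent of Hoechst-stained nuclei in the migration area. Scoring followed 5 days of exposure of plated hNPC neurospheres differentiating in DMEM/F12 N2 medium at 37C, with compound refreshed at day 3.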
# [8] = IUF_NPC4_neurite_area_120hr: Leibniz Research Institute for Environmental Medicine (IUF) 120-hour Neuronal Morphology Assay for Neurite Area (NPC4) (AID 2284305; active = hit-call score of the fitted dose curve at least 0.9, where 1 is the maximum)
# How it was run: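 Human fetal neural progenitor spheres (0.3 mm) plated on poly-D-lysine/laminin in N2 differentiation medium, exposed 120 h (7 concentrations, DMSO ≤0.1%, half-medium refresh day 3). Fixed, TUBB3 immunostained; mean neurite area per neuron by Omnisphero skeletonization.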
# [9] = IUF_NPC2-5_cytotoxicity_72hr: Cytotoxicity Assessment at 72 hours in the Leibniz Research Institute for Environmental Medicine (IUF) Neural Progenitor Cell Migration and Differentiation Assay for Cytotoxicity (NPC2-5) (AID 2284306; active = hit-call score of the fitted dose curve at least 0.9, where 1 is the maximum;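 note: LDH release into supernatant measured by resorufin fluorescence marking membrane damage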)
# How it was run: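 Human fetal primary neural progenitor spheres (0.3 mm) plated on poly-D-lysine/laminin in N2 differentiation medium, exposed from day 0 at 37C. LDH-dependent resazurin-to-resorufin fluorescence in supernatant at 72 h; 7 concentrations, DMSO at most 0.1%.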
# [10] = IUF_NPC2-5_cytotoxicity_120hr: Cytotoxicity Assessment at 120 hours in the Leibniz Research Institute for Environmental Medicine (IUF) Neural Progenitor Cell Migration and Differentiation Assay (NPC2-5) (AID 2284307; active = hit-call score of the fitted dose curve at least 0.9, where 1 is the maximum;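 for AC50: LDH released into supernatant as membrane damage marker via resorufin fluorescence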)
# How it was run: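 Membrane-integrity loss measured as LDH activity in medium supernatant via resazurin-to-resorufin fluorescence after 120 h exposure. hNPC spheres from GW 16-19 fetal cortex differentiated on poly-D-lysine/laminin, 37C, medium half-refreshed day 3; seven concentrations, DMSO max 0.1%.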
# [11] = IUF_NPC2-5_cell_number_120hr: Cell Number Assessment at 120 hours in the Leibniz Research Institute for Environmental Medicine (IUF) Neural Progenitor Cell Migration and Differentiation Assay (NPC2-5) (AID 2284308);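 note: count of Hoechst-stained nuclei in migration zone around plated human neural progenitor spheres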
# How it was run: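 Counting of all Hoechst-stained nuclei in the migration area at 120 h, versus DMSO control. Primary hNPC spheres differentiated on poly-D-lysine/laminin in N2 medium at 37C, dosed from day 0 (7 concentrations, DMSO ≤0.1%), half-refed day 3.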
# [12] = IUF_NPC2-5_viability_120hr: Viability Assessment at 120 hours in the Leibniz Research Institute for Environmental Medicine (IUF) Neural Progenitor Cell Migration and Differentiation Assay (NPC2-5) (AID 2284312)
# How it was run: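 Human fetal neural progenitor spheres (0.3 mm) plated on poly-D-lysine/laminin in N2 differentiation medium, exposed 120 h with half-medium refresh at day 3. Viability by alamar blue resazurin fluorescence; 7 concentrations, DMSO max 0.1%.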
# [13] = read-out: Interleukin-10 (IL10), IL10 (gene 3586); experiment: BSK_IMphg_IL10: BioMAP Diversity Plus: IMphg Assay for Interleukin-10 (IL10) Biomarker Activity (AID 2284294); settings: primary human endothelial cells with macrophages
# How it was run: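 Human venular endothelial cells cocultured with macrophages, dosed 24 h; IL-10 measured by ELISA, activity relative to DMSO. Cytotoxicity assessed in parallel cultures by sulforhodamine B total-protein staining.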
# [14] = BSK_IMphg_SRB.Mphg: Macrophage Viability Assessment in the BioMAP Diversity Plus: IMphg Assay (AID 2284295); settings: primary human endothelial cells with macrophages
# How it was run: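 Venular endothelial cells co-cultured with macrophages, read 24 h after dosing. Total protein measured by 0.1% SRB staining after 10% TCA fixation, absorbance at 560 nm. Fitted in positive direction against DMSO baseline.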
# [15] = read-out: Thrombomodulin, THBD (gene 7056); experiment: BSK_LPS_Thrombomodulin: BioMAP Diversity Plus: LPS Assay for Thrombomodulin Biomarker Activity (AID 2284296); settings: primary human HUVEC with PBMC
# How it was run: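 Human umbilical vein endothelial cells co-cultured with PBMC and stimulated with LPS; cell-surface thrombomodulin measured by ELISA 24 hours after compound. Gain or loss versus DMSO; cytotoxicity checked by SRB staining in parallel cultures.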
# CD69, CD69 (gene 969) = experiment: BSK_LPS_CD69: BioMAP Diversity Plus: LPS Assay for CD69 Biomarker Activity (AID 2284303); settings: primary human HUVEC with PBMC
# How it was run: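 Human umbilical vein endothelial cells co-cultured with PBMC under LPS stimulation, chemical exposure 24 h; cell-surface CD69 measured by ELISA and fitted in the positive direction versus DMSO.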
structure (smiles),measurement,setting,value
CC(C)(C)c1ccccc1OP(=O)(Oc1ccccc1)Oc1ccccc1,outcome,[1],inactive
same,AC50,[2],10 µM (active)
same,outcome,[3],inactive
same,outcome,[4],inactive
same,outcome,[5],inactive
same,outcome,[6],inactive
same,AC50,[7],4.35 µM (active)
same,outcome,[8],inactive
same,outcome,[9],inactive
same,AC50,[10],1.98 µM (active)
same,outcome,[11],inactive
same,outcome,[12],inactive
O=S(=O)(F)C(F)(F)C(F)(F)C(F)(F)C(F)(F)C(F)(F)C(F)(F)C(F)(F)C(F)(F)F,outcome,[13],inactive
same,outcome,[14],inactive
same,outcome,[15],inactive
same,outcome,"CD69, CD69 (gene 969)",inactive
O=P(Oc1ccccc1)(Oc1ccccc1)Oc1ccccc1,outcome,[1],inactive
same,AC50,[2],11 µM (active)
same,outcome,[3],inactive
same,outcome,[4],inactive
same,outcome,[5],inactive
same,outcome,[6],inactive
same,outcome,[7],inactive
same,outcome,[8],inactive
same,outcome,[9],inactive
same,outcome,[10],inactive
same,outcome,[11],inactive
same,outcome,[12],inactive
CCOP(=S)(OCC)SCSCC,outcome,[1],inactive
same,outcome,[2],inactive
same,outcome,[3],inactive
same,outcome,[4],inactive
same,outcome,[5],inactive
same,outcome,[6],inactive
same,outcome,[7],inactive
same,outcome,[8],inactive
same,outcome,[9],inactive
same,outcome,[10],inactive
same,outcome,[11],inactive
same,outcome,[12],inactive
O=C(O)C(F)(F)OC(F)(F)C(F)(F)OC(F)(F)F,outcome,[13],inactive
same,AC50,[14],11.3 µM (active)
same,outcome,[14],inactive
same,outcome,[15],inactive
same,outcome,"CD69, CD69 (gene 969)",inactive
O=C(O)C(F)(F)OC(F)(F)C(F)(F)OC(F)(F)C(=O)O,outcome,[13],inactive
same,outcome,[14],inactive
same,outcome,[15],inactive
same,outcome,"CD69, CD69 (gene 969)",inactive
CO/N=C(/C(=O)OC)c1ccccc1COc1ccccc1C,outcome,[1],inactive
same,AC50,[2],22.9 µM (active)
same,AC50,[3],21 µM (active)
same,outcome,[4],inactive
same,AC50,[5],2.33 µM (active)
same,outcome,[6],inactive
same,AC50,[7],13.9 µM (active)
same,outcome,[8],inactive
same,outcome,[9],inactive
same,outcome,[10],inactive
same,AC50,[11],19.7 µM (active)
same,outcome,[12],inactive
O=S1(=O)OCC2C(CO1)C1(Cl)C(Cl)=C(Cl)C2(Cl)C1(Cl)Cl (centres undefined),outcome,[1],inactive
same,outcome,[2],inactive
same,outcome,[3],inactive
same,outcome,[4],inactive
same,outcome,[5],inactive
same,outcome,[6],inactive
same,AC50,[7],0.403 µM (active)
same,outcome,[8],inactive
same,outcome,[9],inactive
same,outcome,[10],inactive
same,outcome,[11],inactive
same,outcome,[12],inactive
NC(=O)C(F)(F)C(F)(F)F,outcome,[13],inactive
same,outcome,[14],inactive
same,outcome,[15],inactive
same,outcome,"CD69, CD69 (gene 969)",inactive
COP(=O)(CCC(=O)NCO)OC,outcome,[15],inactive
same,AC50,"CD69, CD69 (gene 969)",0.15 µM (active)
same,outcome,"CD69, CD69 (gene 969)",inactive
O=C(O)C=CC(F)(C(F)(F)F)C(F)(F)F,outcome,[13],inactive
same,outcome,[14],inactive
same,outcome,[15],inactive
same,outcome,"CD69, CD69 (gene 969)",inactive
